Results on nine compounds are retold here after PubChem BioAssay.

SMILES strings stand for the structures. Calls of active or inactive are those of the source. Unless noted, the rule behind the calls is not given here.

Assay [1] is described as follows: A549 cell viability effects, profiling panel, calcein-AM fluorescence, 48 h, basal (AID 1162). Note: test concentration not given here. The conditions noted are these: higher = more signal.
A short description of assay [2]: adipocyte viability effects, profiling panel, cell-based, 3T3-L1 adipocytes, calcein-AM fluorescence, 48 h, basal (AID 1163). Note: test concentration not given here. The conditions noted are these: 3T3-L1 adipocytes viability, higher = more signal.
Assay [3] is described as follows: HepG2 cell viability effects, profiling panel, calcein-AM fluorescence, 48 h, basal (AID 1164). Note: test concentration not given here. Particulars: higher = more signal.
A short description of assay [4]: MM1S cell viability effects, profiling panel, calcein-AM fluorescence, 48 h, basal (AID 1165).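 Note: viability of MM1S multiple myeloma cells under basal unstimulated conditions; test concentration not given here.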 The conditions noted are these: higher = more signal.
The nature of assay [5]: basal RPMI8226 viability, no added stimulus, profiling panel, cell-based, calcein-AM fluorescence, 48 h, PK04 Diversity Set (AID 1166).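 Note: cells grown under basal conditions without added stimulus; test concentration not given here.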 The conditions noted are these: RPMI8226 myeloma viability, higher = more signal.
Assay [6] in a line: basal HepG2 mitochondrial membrane potential changes, profiling panel, cell-based, JC-1 fluorescence, 24 h, 100 nL compound (AID 1167). Note: test concentration not given here. Particulars: higher = more signal.
A short description of assay [7]: basal 3T3-L1 adipocyte mitochondrial potential changes, profiling panel, cell-based, JC-1 fluorescence, 3T3-L1 adipocytes, 24 h, 100 nL compound (AID 1168). Note: test concentration not given here. Particulars: JC-1 mitochondrial fluorescence, higher = more signal, called active from +8 up or from −8 down.
Assay [8] is described as follows: basal RPMI8226 mitochondrial membrane potential changes, profiling panel, cell-based, JC-1 fluorescence, 24 h, 100 nL compound (AID 1169). Note: test concentration not given here. The conditions noted are these: RPMI8226 myeloma, JC-1 mitochondrial potential fluorescence, higher = more signal.
Assay [9] can be described thus: basal MM1S mitochondrial membrane potential changes, profiling panel, cell-based, JC-1 fluorescence, 24 h, 100 nL compound (AID 1170). Note: test concentration not given here. The conditions noted are these: higher = more signal.
A short description of assay [10]: A549 lung cancer cell viability effects, profiling panel, resazurin fluorescence, 24 h, PK04 Diversity Set (AID 1171). Note: test concentration not given here. Particulars: higher = more signal, called active from +8 up or from −8 down.
A short description of assay [11]: HepG2 liver cancer cell viability effects, profiling panel, resazurin fluorescence, 24 h, PK04 Diversity Set (AID 1172). Note: test concentration not given here. Particulars: higher = more signal. (In general: Resazurin is reduced to fluorescent resorufin, in cell work by metabolically active cells.)
A short description of assay [12]: basal S. cerevisiae growth modulation, no modifier, primary screen, OD600, strain BY4716, 24 h, basal condition (AID 1173). Particulars: OD600, 24 h, higher = more signal, called active from +8 up or from −8 down.
Assay [13] in a line: MM1S myeloma cell viability, profiling panel, resazurin fluorescence, basal, 24 h, PK04 Diversity Set (AID 1174). Note: test concentration not given here. The conditions noted are these: higher = more signal, called active from +8 up or from −8 down.
For assay [14], the target named is Dihydroorotate dehydrogenase (quinone), mitochondrial (Plasmodium falciparum (isolate 3D7)) (UniProt Q08210). As to the kind of experiment: PfDHODH enzyme inhibitors, primary screen, biochemical, C-terminal His tag, absorbance 600 nm (AID 1175).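 Note: recombinant parasite enzyme with a five histidine tag at its C terminus; test concentration not given here.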 The conditions noted are these: DCIP absorbance 600 nm, higher = more signal, called active from +8 up or from −8 down.
Dihydroorotate dehydrogenase (quinone), mitochondrial (Plasmodium falciparum (isolate 3D7)), sequence (Q08210 whole entry, looked up): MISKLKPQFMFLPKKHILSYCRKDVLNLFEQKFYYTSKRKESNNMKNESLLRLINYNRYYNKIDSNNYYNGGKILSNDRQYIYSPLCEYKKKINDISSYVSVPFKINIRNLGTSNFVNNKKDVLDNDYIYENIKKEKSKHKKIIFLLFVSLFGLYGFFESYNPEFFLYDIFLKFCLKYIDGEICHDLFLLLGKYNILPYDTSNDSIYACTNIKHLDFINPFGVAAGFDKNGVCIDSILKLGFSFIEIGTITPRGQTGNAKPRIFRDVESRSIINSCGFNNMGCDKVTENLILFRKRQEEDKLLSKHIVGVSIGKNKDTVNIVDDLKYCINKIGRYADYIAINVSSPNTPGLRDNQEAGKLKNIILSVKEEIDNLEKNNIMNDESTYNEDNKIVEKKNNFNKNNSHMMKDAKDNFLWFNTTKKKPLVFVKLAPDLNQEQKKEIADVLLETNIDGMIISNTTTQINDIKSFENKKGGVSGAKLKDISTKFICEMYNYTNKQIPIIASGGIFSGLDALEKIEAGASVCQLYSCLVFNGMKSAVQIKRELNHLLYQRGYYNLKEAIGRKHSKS

Assay [15] is described as follows: P. aeruginosa biofilm formation inhibitors, primary screen, strain PAO1, LB-PBS medium, absorbance 600 nm (AID 1176). Note: test concentration not given here. Particulars: P. aeruginosa PAO1 growth/biofilm, A600, 12 h; higher = more signal.
Assay [16] can be described thus: S. cerevisiae RM11-1a growth modifiers, primary screen, strain RM11-1a, OD600, basal, 24 h (AID 1177).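 Note: cultures grown under basal conditions with no added stressor; test concentration not given here.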 Particulars: OD600, 24 h, higher = more signal, called active from +8 up or from −8 down.
A short description of assay [17]: E. coli acrAB mutant growth effects, primary screen, E. coli filamentation inducers, strain DRC39, OD650, 24 h (AID 1178).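 Note: growth measured as culture turbidity by optical density at 650 nm; test concentration not given here.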 Particulars: higher = more signal, called active from +8 up or from −8 down.
The nature of assay [18]: E. coli acrAB mutant growth effects, primary screen, E. coli filamentation inducers, strain DRC39, OD650, 48 h (AID 1179).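 Note: screen aims at cell division blockers that make cells filament.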 The conditions noted are these: E. coli DRC39 delta-acrAB growth, higher = more signal, called active from +8 up or from −8 down.
The nature of assay [19]: RPMI8226 myeloma cell viability, profiling panel, resazurin fluorescence, basal, 24 h, PK04 Diversity Set (AID 1180).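 Note: RPMI8826 multiple myeloma cell line at 5000 cells per well; test concentration not given here.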 The conditions noted are these: higher = more signal.
In assay [20] the target is E3 ubiquitin-protein ligase XIAP (Homo sapiens) (UniProt P98170). As to the kind of experiment: XIAP binders, primary screen, biophysical, small-molecule microarray, fluorescence 635 nm (AID 1181).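 Note: score merges 667 nm emission and signal to noise over triplicate slides.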 The conditions noted are these: small-molecule microarray binding, higher = more signal.
E3 ubiquitin-protein ligase XIAP (Homo sapiens), sequence (P98170 whole entry, looked up): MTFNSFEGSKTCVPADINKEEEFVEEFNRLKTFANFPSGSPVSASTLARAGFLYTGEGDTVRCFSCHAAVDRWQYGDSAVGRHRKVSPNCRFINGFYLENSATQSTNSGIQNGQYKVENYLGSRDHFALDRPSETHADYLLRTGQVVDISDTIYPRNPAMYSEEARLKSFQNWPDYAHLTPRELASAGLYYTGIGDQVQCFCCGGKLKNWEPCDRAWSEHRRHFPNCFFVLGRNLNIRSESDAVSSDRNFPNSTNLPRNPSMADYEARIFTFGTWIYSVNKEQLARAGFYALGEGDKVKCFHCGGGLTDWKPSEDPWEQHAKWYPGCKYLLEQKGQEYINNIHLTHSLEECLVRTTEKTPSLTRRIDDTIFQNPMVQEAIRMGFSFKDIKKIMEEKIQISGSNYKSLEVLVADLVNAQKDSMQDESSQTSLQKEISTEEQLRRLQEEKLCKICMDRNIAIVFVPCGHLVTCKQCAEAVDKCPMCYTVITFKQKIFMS

`O=C(OCc1ccccc1)C1=CCC2c3[nH]c4ccccc4c3C(=O)C1N2S(=O)(=O)c1ccccc1[N+](=O)[O-]` (stereo not given): the z-score is -0.725 in [1]; -0.816 in [2]; -0.267 in assay [3]; -0.624 in assay [4]; -0.286 in assay [5]; -3.06 in assay [6]. Also, the z-score was -4.43 (inactive) in assay [7]; -1.14 in assay [8]; -3.28 in [9]; -0.311 (inactive) in [10]; -0.106 in [11]; 1.57 (inactive) in assay [12]. Moreover, the z-score in assay [13] was -1.2 (inactive); in assay [15], 0.381 (inactive); in [16] it was 0.714 (inactive); in assay [17] it was -1.04 (inactive); in assay [18], -1.43 (inactive); in [19] it was -0.878. Besides, the composite z-score in [14] is -0.386 (inactive); in [20], -0.113.

Regarding `Cc1ccc(S[C@]2(C(=O)NCCCN(C)C)CC(=O)N(Cc3cc(C(F)(F)F)cc(C(F)(F)F)c3)[C@@H]2c2ccc(CO)cc2I)cc1`, the z-score is 0.0371 in [1]; -0.787 in assay [2]; 0.241 in [3]; -2.19 in assay [4]; -2 in [5]; -0.547 in assay [6]. In addition, the z-score was 0.669 (inactive) in assay [7]; -0.442 in assay [8]; -2.03 in assay [9]; -0.335 (inactive) in assay [10]; -0.274 in [11]; -4.35 (inactive) in assay [12]. For the same compound, the z-score was -3.04 (inactive) in assay [13]; 0.323 (inactive) in assay [15]; -0.514 (inactive) in assay [16]; 0.392 (inactive) in assay [17]; 0.786 (inactive) in assay [18]; -2.62 in [19]. For the same compound, the composite z-score in assay [14] is -0.0868 (inactive); in assay [20] it was -0.0795.

Turning to `C=CCNC(=O)[C@H]1[C@@H]2C(=O)O[C@@H](c3ccccc3)[C@@H](c3ccccc3)N2[C@@H](c2ccccc2OCCO)[C@]12C(=O)Nc1ccc(C#CCCO)cc12`, the z-score in assay [1] is 0.126; in [2] it was 1.04; in assay [3], -0.543; in assay [4], -2.03; in [5] it was -1.91; in assay [6] it was -0.651. Moreover, the z-score in [7] was -0.936 (inactive); in [8], -0.953; in assay [9], -0.31; in [10] it was -0.685 (inactive); in assay [11], -0.349; in assay [12], 1.22 (inactive). The z-score in assay [13] is -0.942 (inactive); in assay [15], 0.462 (inactive); in assay [16], 2.33 (inactive); in assay [17], -0.393 (inactive); in assay [18], -0.445 (inactive); in assay [19], -0.969. Further, the composite z-score in assay [14] is 2.6 (inactive); in assay [20], 1.02.

As for `C=CCC(OC(C)=O)[C@@H]1[C@@H](N(Cc2ccc(-c3ccccc3)cc2)C(=O)c2ccc(-c3ccccc3)cc2)c2cc(OCCCO)ccc2N1C(=O)Cc1ccc2ccccc2c1` (stereo not given in full), the z-score was -0.475 in assay [1]; 0.367 in assay [2]; 0.325 in assay [3]; -2.3 in assay [4]; -0.806 in [5]; 0.96 in assay [6]. The z-score was -1.07 (inactive) in [7]; -0.793 in assay [8]; 0.292 in assay [9]; 1.2 (inactive) in [10]; 0.289 in assay [11]; 0.274 (inactive) in assay [12]. The z-score in assay [13] is 0.7 (inactive); in [15], 0.526 (inactive); in [16], -0.357 (inactive); in assay [17], -0.433 (inactive); in assay [18], -0.5 (inactive); in assay [19] it was 0.465. Further, the composite z-score in assay [14] was -0.0366 (inactive); in assay [20], 0.225.

For the compound `CC(C)N1C(=O)[C@@]2(Cc3ccccc31)c1ccccc1C(=O)N(Cc1ccccc1Cl)[C@H]2c1ccc(CO)cc1`, the z-score in [1] is 1.02; in assay [2], -0.24; in assay [3] it was -0.921; in assay [4], -1.58; in assay [5], -0.238; in assay [6], 0.407. Further, the z-score in [7] was 0.111 (inactive); in assay [8], 0.115; in assay [9] it was -1.76; in [10] it was 0.458 (inactive); in assay [11], 1.07; in assay [12] it was -1.87 (inactive). The z-score was 0.845 (inactive) in [13]; 0.31 (inactive) in assay [15]; -1.6 (inactive) in [16]; 0.344 (inactive) in [17]; 0.659 (inactive) in assay [18]; 1.32 in assay [19]. In addition, the values for the composite z-score in [14] and in [20] were -4.26 (inactive) and 0.257, respectively.

As for `[N-]=[N+]=NCc1ccccc1C[C@]1(C(N)=O)COC(c2ccc(OCCCO)cc2)=N1`, the z-score was 0.446 in [1]; 0.431 in assay [2]; 1.28 in assay [3]; -0.761 in [4]; 0.0881 in [5]; -0.234 in assay [6]. Also, the z-score in [7] was 1.16 (inactive); in [8] it was -0.425; in assay [9], 1.07; in [10], -1.1 (inactive); in assay [11] it was 0.252; in [12] it was -1.66 (inactive). Also, the z-score in [13] was 0.424 (inactive); in assay [15] it was 0.466 (inactive); in assay [16] it was -1.37 (inactive); in [17] it was 1.23 (inactive); in assay [18], 1.87 (inactive); in [19], 0.399. The values for the composite z-score in assay [14] and in [20] were -0.0854 (inactive) and 0.144, respectively.

Turning to `COc1cc2c(cc1O)C(C1CC1)N(Cc1sc3ccccc3c1Cl)CC2` (stereo not given), the z-score in assay [1] was -4; in assay [2], 0.0337; in [3] it was -4.15; in assay [4], -3.32; in [5] it was -4.44; in assay [6], -3.67. Moreover, the z-score in [7] was -1.07 (inactive); in [8], -0.858; in assay [9], -0.539; in [10] it was -0.663 (inactive); in assay [11] it was -1.58; in assay [12], -18.3 (active). Also, the z-score in [13] was -0.789 (inactive); in [15], -1.33 (inactive); in assay [16], -22 (active); in assay [17], 0.531 (inactive); in assay [18] it was -0.75 (inactive); in assay [19] it was -1.42. For the same compound, the composite z-score in assay [14] was -0.931 (inactive); in [20], -0.031.

In the case of `COc1cccc(-c2cccc(=O)o2)c1`, the z-score in assay [1] is -1.06; in [2], -0.458; in assay [3], -0.834; in assay [4], 0.192; in assay [5] it was -1.87; in assay [6], -1.27. The z-score was 0.236 (inactive) in [7]; 0.812 in assay [8]; 0.0881 in [9]; 0.563 (inactive) in assay [10]; -0.314 in assay [11]; -7.29 (inactive) in assay [12]. Further, the z-score in assay [13] was -0.28 (inactive); in assay [15], 0.381 (inactive); in [16], 0.346 (inactive); in [17], -0.0605 (inactive); in assay [18] it was -0.17 (inactive); in assay [19] it was -0.0335. Further, the composite z-score in [14] was -1.02 (inactive); in assay [20], 0.488.

In the case of `C=C(COC)/C(=C/C[C@@H](OC(=O)c1ccncc1)c1ccc(CO)o1)c1cc(C(=O)OC)ccc1OC`, the z-score in [1] is 0.27; in [2], -0.766; in assay [3] it was 0.466; in [4] it was -0.761; in [5], -0.27; in assay [6], 0.232. The z-score in assay [7] is -0.478 (inactive); in assay [8], -0.277; in [9], -1.28; in assay [10], 0.386 (inactive); in assay [11], 0.755; in assay [12], -0.439 (inactive). The z-score in assay [13] was 0.0477 (inactive); in [15], 1.03 (inactive); in assay [16], 0.0707 (inactive); in assay [17], 1.19 (inactive); in assay [18], 1.03 (inactive); in assay [19] it was 0.515. The values for the composite z-score in [14] and in assay [20] were -2.14 (inactive) and 1.7, respectively.
